Reference: PubChem BioAssay AID1159580 (chemical genetic matrix, 2015)
Among all 5,500 compounds or so, about 2,000 (36%) were called active. Inconclusive results (about 18%) are left out. No stated cut-off is given here; in the data, active means normalized growth mostly below about 0.91 (no sharp cut-off); inconclusive means no clear call, values can overlap the other calls; inactive means mostly above about 0.92. The list shows a part of the results.

Experiment: chemical genetic growth profiling, strain panel (AID 1159580);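 further: tested at 20 µM; growth read once vehicle control cultures reached saturation at 30 °C; 1 = growth at the plate median or of vehicle wells; lower values mean less growth of the strain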
Settings: S. cerevisiae deletion strains, growth OD

Measured: normalized growth

COc1cc2c(cc1OC)C1C(=O)c3ccc4c(c3OC1CO2)CCC(C)(C)O4 (stereo not drawn)
inactive: locus YBR021W, strain FUR4, active compounds read low 0.985 | locus YBR229C, strain ROT2, active compounds read low 1 | locus YCL029C, strain bik1, active compounds read low 1.04 | locus YDL035C, strain GPR1, active compounds read low 1.01 | locus YDL074C, strain BRE1, active compounds read low 0.993 | locus YDL101C, strain DUN1, active compounds read low 0.997 | locus YDL185W, strain tfp1, active compounds read low 1.03 | locus YDL192W, strain arf1, active compounds read low 1.01 | locus YDR101C, strain arx1, active compounds read low 0.997 | locus YDR162C, strain NBP2, active compounds read low 1.03 | locus YDR318W, strain mcm21, active compounds read low 1.01 | locus YDR388W, active compounds read low 1 | locus YDR502C, strain sam2, active compounds read low 1.02 | locus YEL061C, strain CIN8, active compounds read low 1 | locus YER110C, active compounds read low 1.02 | locus YER155C, strain BEM2, active compounds read low 0.996 | locus YER167W, strain BCK2, active compounds read low 0.999 | locus YGL078C, strain dbp3, active compounds read low 1.03 | locus YGL086W, strain mad1, active compounds read low 1.02 | locus YGL248W, strain PDE1, active compounds read low 0.99 | locus YGR078C, strain PAC10, active compounds read low 0.996 | locus YGR135W, strain pre9, active compounds read low 1.02 | locus YGR252W, strain gcn5, active compounds read low 0.957 | locus YHR030C, strain SLT2, active compounds read low 1.01 | locus YHR079C, strain IRE1 (second series), active compounds read low 1 | locus YHR094C, strain hxt1, active compounds read low 1.02 | locus YHR129C, strain ARP1, active compounds read low 1.01 | locus YHR200W, strain rpn10, active compounds read low 1 | locus YIL066C, strain RNR3, active compounds read low 1 | locus YIL073C, strain SPO22, active compounds read low 1.02 | locus YIL125W, strain kgd1, active compounds read low 1.02 | locus YIR030C, strain dcg1, active compounds read low 1 | locus YJL095W, strain BCK1, active compounds read low 1.01 | locus YJL134W, strain LCB3, active compounds read low 0.996 | locus YJL168C, strain set2, active compounds read low 1 | locus YJL187C, strain SWE1 (second series), active compounds read low 0.999 | locus YJR043C, strain POL32, active compounds read low 1.01 | locus YKL009W, strain mrt4, active compounds read low 1.03 | locus YKL068W, active compounds read low 1 | locus YKL085W, strain MDH1 (second series), active compounds read low 1.01 | locus YKL085W, strain MDH1, active compounds read low 1.01 | locus YKR001C, strain vps1, active compounds read low 0.994 | locus YLR039C, strain RIC1, active compounds read low 1.01 | locus YLR058C, strain SHM2, active compounds read low 0.999 | locus YLR102C, strain apc9, active compounds read low 1.01 | locus YLR262C, strain YPT6, active compounds read low 1.04 | locus YLR268W, strain sec22, active compounds read low 1.02 | locus YLR330W, strain CHS5, active compounds read low 1.01 | locus YLR342W, strain FKS1 (second series), active compounds read low 1 | locus YLR371W, strain rom2, active compounds read low 1.01 | locus YLR418C, strain cdc73, active compounds read low 1 | locus YML016C, strain PPZ1, active compounds read low 1 | locus YML032C, strain rad52, active compounds read low 1.02 | locus YML124C, strain tub3, active compounds read low 1 | locus YMR078C, strain ctf18, active compounds read low 0.997 | locus YMR223W, strain ubp8, active compounds read low 0.999 | locus YMR263W, strain SAP30, active compounds read low 0.998 | locus YMR307W, strain GAS1, active compounds read low 1 | locus YNL067W, strain RPL9B, active compounds read low 0.993 | locus YNL128W, strain TEP1, active compounds read low 1.03 | locus YNL153C, strain GIM3, active compounds read low 1.02 | locus YNL233W, strain BNI4, active compounds read low 0.982 | locus YNL250W, strain rad50, active compounds read low 1.02 | locus YNL271C, strain bni1, active compounds read low 1.03 | locus YNL298W, strain CLA4, active compounds read low 1.01 | locus YNL307C, strain MCK1, active compounds read low 1 | locus YNL322C, strain KRE1, active compounds read low 1 | locus YNR052C, strain pop2, active compounds read low 1.02 | locus YOL006C, strain TOP1, active compounds read low 0.984 | locus YOL012C, strain htz1 1.01 | locus YOL147C, strain pex11, active compounds read low 1 | locus YOR061W, strain CKA2, active compounds read low 1.01 | locus YOR069W, strain VPS5, active compounds read low 1 | locus YOR136W, strain idh2, active compounds read low 1.02 | locus YOR144C, strain elg1, active compounds read low 1.01 | locus YOR184W, strain ser1, active compounds read low 1.02 | locus YOR316C, strain cot1, active compounds read low 1.01 | locus YPL241C, strain CIN2, active compounds read low 0.993 | locus YPR119W, strain clb2, active compounds read low 1.02 | locus YPR141C, strain kar3, active compounds read low 1.01 | locus YPR163C, strain tif3, active compounds read low 1.01 | locus YPR167C, strain met16, active compounds read low 1 | strain wtn01, active compounds read low 1.02
